Inconclusive results are not listed. Active and inactive are the calls of the source. Calls come from the whole dose curve; as a rule, active = well fitted curve in the direction sought with a large enough effect; inconclusive = small, poorly fitted or top-dose-only effect, or another doubt; inactive = no such curve, though single readings can be large; an effect the other way counts as inactive or inconclusive.
What was measured:
[1] = qHTS to identify inhibitors of the type 1 interferon - major histocompatibility complex class I in skeletal muscle: primary screen against the NCATS Pharmaceutical Collection (AID 1347407); details: human skeletal muscle cells, IFN-b-induced MHC-I HiBiT luminescence, 24 h; series mostly up to 45.9 µM;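 note: luminescence of HiBiT knocked into endogenous HLA-B as interferon-induced MHC class I level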
Method in brief: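 Compounds […] were added to CRISPR-engineered HLA-B-HiBiT C25cl48 human myoblasts with 4.0 ng/ml IFN-beta. After 24 hrs at 37 C, cells were lysed and HiBiT luminescence measured.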

[2] = target: Protein phosphatase 1D (Homo sapiens) (UniProt O15297); experiment: RapidFire Mass Spectrometry qHTS Assay for Modulators of WT P53-Induced Phosphatase 1 (WIP1) (AID 1347424); details: WIP1 dephosphorylation of phosphopeptide, RapidFire MS; series mostly up to 63 µM;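 note: amount of dephosphorylated VEPPL-S-QETFS peptide product formed by WIP1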
Method in brief: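 10 nM WIP1 + cpd, 1 h RT; + 2 uM VEPPL-pS-QETFS, 5 min RT; stop 0.5% formic acid; labelled product standard 1 uM; RapidFire MS. Buffer 50 mM Tris pH 7.5, 30 mM MgCl2, 1 mM TCEP.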

[3] = target: Protein phosphatase 1D (Homo sapiens) (UniProt O15297); experiment: Rhodamine-PBP qHTS Assay for Modulators of WT P53-Induced Phosphatase 1 (WIP1) (AID 1347425); details: recombinant WIP1, Rhodamine-PBP phosphate fluorescence, real-time; series mostly up to 57.5 µM
Method in brief: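 The read-out is the change in Rhodamine-PBP fluorescence (f1 - f0, ex 525/em 598 nm) as Pi is released, read each minute for 11 min. Final reaction: 5 nM WIP1, 10 uM phosphopeptide VEPPL-pS-QETFS, 10 uM Rh-PBP, 50 mM Tris-HCl pH 7.5, 30 mM MgCl2. Compound was preincubated with enzyme for 1 hour at room temperature.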

[4] = Primary qHTS for inhibitors of La Crosse Virus (LACV) - induced cell death in SH-SY5Y cells (AID 1508616); details: SH-SY5Y LACV cytopathicity rescue, ATP luminescence, 6 d; series mostly up to 4.29 µM;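 note: top concentration of the series differs between compounds; higher means more rescue of cells from virus-induced death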
Method in brief: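 Readout was luminescence from ATPLite 1step added after a 6-day LACV infection (0.01 MOI) of SH-SY5Y cells that had received pin-transferred compound 24 hr after seeding.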

Measured: Potency

Chain of Protein phosphatase 1D (Homo sapiens) (O15297 whole entry, looked up): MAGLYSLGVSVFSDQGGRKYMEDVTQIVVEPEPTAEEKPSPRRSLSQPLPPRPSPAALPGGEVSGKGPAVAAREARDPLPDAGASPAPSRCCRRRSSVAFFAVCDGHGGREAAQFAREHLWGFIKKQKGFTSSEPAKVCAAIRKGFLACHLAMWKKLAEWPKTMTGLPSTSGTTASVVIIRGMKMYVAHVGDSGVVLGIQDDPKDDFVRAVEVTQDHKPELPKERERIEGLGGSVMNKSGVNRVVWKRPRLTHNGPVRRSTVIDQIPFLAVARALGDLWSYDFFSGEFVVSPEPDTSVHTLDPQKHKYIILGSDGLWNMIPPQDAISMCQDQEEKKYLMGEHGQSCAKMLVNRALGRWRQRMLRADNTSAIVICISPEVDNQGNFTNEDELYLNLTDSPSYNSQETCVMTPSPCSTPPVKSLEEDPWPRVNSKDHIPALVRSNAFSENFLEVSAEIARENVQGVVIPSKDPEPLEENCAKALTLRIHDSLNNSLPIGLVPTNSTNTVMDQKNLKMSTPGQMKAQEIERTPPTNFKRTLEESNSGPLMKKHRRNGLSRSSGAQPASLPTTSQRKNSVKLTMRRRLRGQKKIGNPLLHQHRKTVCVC

COc1ccc(-c2cc(C(F)F)nn2-c2ccc(S(N)(=O)=O)cc2)cc1F
inactive: all assays above

C=C[C@@]1(C)CC(=O)[C@]2(O)[C@@]3(C)[C@@H](O)CCC(C)(C)[C@@H]3[C@H](O)[C@H](OC(C)=O)[C@@]2(C)O1
inactive: all assays above

CCc1ccc(C(=O)C(C)CN2CCCCC2)cc1 (centres undefined)
inactive: all assays above

Cc1cc2c(OCC(CNC(C)(C)C)OC(=O)c3ccccc3)cccc2[nH]1 (centres undefined)
inactive: all assays above

Nc1nc(N)c(-c2ccccc2)s1
inactive: all assays above

COc1cc(C(=O)NCc2ccc(OCCN(C)C)cc2)cc(OC)c1OC
inactive: all assays above

CN1CCN(c2c(F)cc3c(=O)c(C(=O)O)cn4c3c2SCC4)CC1
inactive: all assays above

O=C(O)CCc1nc2ccccc2[nH]1
inactive: all assays above

C[C@@H](O)[C@H]1C(=O)N2C(C(=O)O)=C(S[C@@H]3CN[C@H](CNS(N)(=O)=O)C3)[C@H](C)[C@H]12
inactive: all assays above

N[C@H](C(=O)O)[C@@H](O)c1ccc(O)c(O)c1
inactive: all assays above

CN(C)C(=O)Nc1ccc(Cl)c(Cl)c1
inactive: all assays above

CN(C)CCOC(c1ccc(Cl)cc1)c1ccccn1 (centres undefined)
inactive: all assays above

CCCCc1cc2ccccc2c(OCCN(C)C)n1
inactive: all assays above

OC(C#CCN1CCCC1)(c1ccccc1)c1ccccc1
inactive: all assays above

COc1cc(C)nc(-n2nc(C)cc2OC)n1
inactive: all assays above

Cn1c(=O)c2[nH]c(Br)nc2n(C)c1=O
inactive: all assays above

CC(=O)Nc1ccc(OCC(O)CNC(C)C)cc1 (centres undefined)
inactive: all assays above

Cc1cccc(C)c1NC(=O)CN1CCCCCC1
inactive: all assays above

O=C(O)c1ccc(S(=O)(=O)N(Cl)Cl)cc1
inactive: all assays above

CCOc1cc(OCC)c(C(=O)CCC(=O)O)cc1OCC
inactive: all assays above

CCCN(CCC)S(=O)(=O)c1ccc(C(=O)O)cc1
inactive: all assays above

Cc1cc(NS(=O)(=O)c2ccc(N)cc2)nc(C)n1
inactive: all assays above

C=CCN1CCc2nc(N)sc2CC1
inactive: all assays above

C/C=C/c1ccc(O)c(OC)c1
inactive: all assays above

O=C(Nc1ccccc1)OCC(CN1CCCCC1)OC(=O)Nc1ccccc1 (centres undefined)
inactive: all assays above

OC1C(O)C(O)C(O)C(O)C1O (centres undefined)
inactive: all assays above

O=C(O)P(=O)(O)O
inactive: all assays above

COc1ccc2c(c1)c1c3n2CCN(C)C3=NCC1
inactive: all assays above

NC1CCN(c2nc3c(cc2F)c(=O)c(C(=O)O)cn3-c2ccc(F)cc2F)C1 (centres undefined)
inactive: all assays above

CCOc1ccccc1C(N)=O
inactive: all assays above

COc1ccc(CCN(C)CCCN2CCc3cc(OC)c(OC)cc3CC2=O)cc1OC
inactive: all assays above

CCCCC(CC)CN1CN(CC(CC)CCCC)CC(C)(N)C1 (centres undefined)
inactive: all assays above

OC[C@H]1O[C@@H](Oc2ccc(O)cc2)[C@H](O)[C@@H](O)[C@@H]1O
inactive: all assays above

COc1ccc(S(=O)(=O)N2c3ccc(Cl)cc3[C@@](O)(c3ccccc3Cl)[C@H]2C(=O)N2CCC[C@@H]2C(N)=O)cc1OC
inactive: all assays above

CCOC(=O)Nc1ccc2c(c1)N(C(=O)CCN1CCOCC1)c1ccccc1S2
inactive: all assays above

COc1ccc(/C=N/NC(=O)c2ccncc2)cc1OC
inactive: all assays above

Reference: PubChem BioAssay (NCATS)
